# PubChem BioAssay
# Calls of active or inactive are those of the source. Unless noted, how the calls were made is not given here.
# How the values were obtained:
# [1] = compound effects on lung adenocarcinoma cell viability – A549, calcein-AM fluorescence, 48 h, basal, profiling panel (AID 1162); settings: higher = more signal; further: test concentration not given here
# [2] = compound effects on differentiated 3T3-L1 adipocyte viability – cell-based, 3T3-L1 adipocytes, calcein-AM fluorescence, 48 h, basal, profiling panel (AID 1163); settings: 3T3-L1 adipocytes viability, higher = more signal; further: test concentration not given here
# [3] = compound effects on hepatocellular carcinoma cell viability – HepG2, calcein-AM fluorescence, 48 h, basal, profiling panel (AID 1164); settings: higher = more signal; further: test concentration not given here
# [4] = compound effects on multiple myeloma cell viability – MM1S, calcein-AM fluorescence, 48 h, basal, profiling panel (AID 1165); settings: higher = more signal;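 further: viability of MM1S multiple myeloma cells under basal unstimulated conditions; test concentration not given here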
# [5] = calcein-AM signal in unstimulated myeloma cells – cell-based, calcein-AM fluorescence, 48 h, PK04 Diversity Set, profiling panel (AID 1166); settings: RPMI8226 myeloma viability, higher = more signal;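 further: cells grown under basal conditions without added stimulus; test concentration not given here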
# [6] = JC-1 mitochondrial signal, unstimulated HepG2 cells – cell-based, JC-1 fluorescence, 24 h, 100 nL compound, profiling panel (AID 1167); settings: HepG2 mitochondrial potential, higher = more signal; further: test concentration not given here
# [7] = JC-1 mitochondrial signal, unstimulated adipocytes – cell-based, JC-1 fluorescence, 3T3-L1 adipocytes, 24 h, 100 nL compound, profiling panel (AID 1168); settings: JC-1 mitochondrial fluorescence, higher = more signal, called active from +8 up or from −8 down; further: test concentration not given here
# [8] = JC-1 mitochondrial signal, unstimulated myeloma cells – cell-based, JC-1 fluorescence, RPMI8226, 24 h, 100 nL compound, profiling panel (AID 1169); settings: JC-1 mitochondrial potential fluorescence, higher = more signal; further: test concentration not given here
# [9] = JC-1 mitochondrial signal, unstimulated MM1S myeloma – cell-based, JC-1 fluorescence, 24 h, 100 nL compound, profiling panel (AID 1170); settings: MM1S mitochondrial potential, higher = more signal; further: test concentration not given here
# [10] = resazurin metabolic signal in A549 cells – cell-based, resazurin fluorescence, 24 h, PK04 Diversity Set, profiling panel (AID 1171); settings: A549 viability, higher = more signal, called active from +8 up or from −8 down; further: test concentration not given here
# [11] = resazurin metabolic signal in HepG2 cells – cell-based, resazurin fluorescence, 24 h, PK04 Diversity Set, profiling panel (AID 1172); settings: HepG2 viability, higher = more signal; further: test concentration not given here
# [12] = budding yeast growth changes without added modifier – OD600, strain BY4716, 24 h, basal condition, primary screen (AID 1173); settings: S. cerevisiae BY4716 growth, OD600, 24 h; higher = more signal, called active from +8 up or from −8 down
# [13] = viability profiling in MM1S myeloma cells – cell-based, resazurin fluorescence, basal, 24 h, PK04 Diversity Set, profiling panel (AID 1174); settings: higher = more signal, called active from +8 up or from −8 down; further: test concentration not given here
# [14] = biological target: Dihydroorotate dehydrogenase (quinone), mitochondrial (Plasmodium falciparum (isolate 3D7)) (UniProt Q08210); assay: inhibition of P. falciparum DHODH – biochemical, C-terminal His tag, absorbance 600 nm, primary screen (AID 1175); settings: PfDHODH enzyme, DCIP absorbance 600 nm; higher = more signal, called active from +8 up or from −8 down;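 further: recombinant parasite enzyme with a five histidine tag at its C terminus; test concentration not given here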
# Dihydroorotate dehydrogenase (quinone), mitochondrial (Plasmodium falciparum (isolate 3D7)), sequence (Q08210 whole entry, looked up): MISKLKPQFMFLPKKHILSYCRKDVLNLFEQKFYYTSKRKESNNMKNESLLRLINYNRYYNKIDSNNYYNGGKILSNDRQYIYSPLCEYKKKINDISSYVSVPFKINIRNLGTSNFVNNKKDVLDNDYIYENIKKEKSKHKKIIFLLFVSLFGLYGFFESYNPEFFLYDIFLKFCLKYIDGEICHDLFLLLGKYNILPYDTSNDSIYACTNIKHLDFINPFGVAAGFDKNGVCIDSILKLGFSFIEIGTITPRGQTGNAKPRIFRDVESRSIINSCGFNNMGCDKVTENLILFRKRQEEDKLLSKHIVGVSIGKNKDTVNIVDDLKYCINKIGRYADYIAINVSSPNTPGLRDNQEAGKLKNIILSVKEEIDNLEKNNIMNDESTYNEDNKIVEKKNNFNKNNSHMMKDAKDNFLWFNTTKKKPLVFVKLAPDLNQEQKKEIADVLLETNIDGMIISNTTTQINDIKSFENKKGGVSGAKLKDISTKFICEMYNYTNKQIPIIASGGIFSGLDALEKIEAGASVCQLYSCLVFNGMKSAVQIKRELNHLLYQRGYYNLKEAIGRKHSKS
# [15] = inhibition of PAO1 biofilm formation – strain PAO1, LB-PBS medium, absorbance 600 nm, primary screen (AID 1176); further: test concentration not given here; settings: P. aeruginosa PAO1 growth/biofilm, A600, 12 h; higher = more signal
# [16] = growth modulation of vineyard yeast isolate – strain RM11-1a, OD600, basal, 24 h, primary screen (AID 1177);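 further: cultures grown under basal conditions with no added stressor; test concentration not given here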; settings: S. cerevisiae RM11-1a growth, OD600, 24 h; higher = more signal, called active from +8 up or from −8 down
# [17] = growth of efflux-deficient E. coli DRC39 – strain DRC39, OD650, 24 h, E. coli filamentation inducers, primary screen (AID 1178);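 further: growth measured as culture turbidity by optical density at 650 nm; test concentration not given here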; settings: E. coli DRC39 acrAB, higher = more signal, called active from +8 up or from −8 down
# [18] = growth of efflux-deficient E. coli DRC39 – strain DRC39, OD650, 48 h, E. coli filamentation inducers, primary screen (AID 1179);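 further: screen aims at cell division blockers that make cells filament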; settings: E. coli DRC39 delta-acrAB growth, higher = more signal, called active from +8 up or from −8 down
# [19] = viability profiling in RPMI8226 myeloma cells – cell-based, resazurin fluorescence, basal, 24 h, PK04 Diversity Set, profiling panel (AID 1180); settings: higher = more signal;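 further: RPMI8826 multiple myeloma cell line at 5000 cells per well; test concentration not given here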
# [20] = biological target: E3 ubiquitin-protein ligase XIAP (Homo sapiens) (UniProt P98170); assay: small molecules binding XIAP protein – biophysical, small-molecule microarray, fluorescence 635 nm, primary screen (AID 1181); settings: higher = more signal;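 further: score merges 667 nm emission and signal to noise over triplicate slides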
# E3 ubiquitin-protein ligase XIAP (Homo sapiens), sequence (P98170 whole entry, looked up): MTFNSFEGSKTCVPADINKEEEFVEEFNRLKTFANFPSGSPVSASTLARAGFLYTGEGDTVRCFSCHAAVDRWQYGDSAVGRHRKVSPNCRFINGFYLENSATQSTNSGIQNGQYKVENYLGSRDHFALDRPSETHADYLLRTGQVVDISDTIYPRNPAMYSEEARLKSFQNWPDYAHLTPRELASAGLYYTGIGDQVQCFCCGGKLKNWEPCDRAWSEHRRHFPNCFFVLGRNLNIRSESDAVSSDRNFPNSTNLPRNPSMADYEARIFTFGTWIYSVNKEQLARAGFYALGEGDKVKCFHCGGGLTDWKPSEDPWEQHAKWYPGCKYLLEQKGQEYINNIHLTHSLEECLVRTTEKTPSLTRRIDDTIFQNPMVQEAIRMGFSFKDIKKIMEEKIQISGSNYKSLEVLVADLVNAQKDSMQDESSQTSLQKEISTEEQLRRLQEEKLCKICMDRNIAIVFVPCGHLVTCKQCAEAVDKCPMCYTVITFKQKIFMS
SMILES,z-score [1],z-score [2],z-score [3],z-score [4],z-score [5],z-score [6],z-score [7],z-score [8],z-score [9],z-score [10],z-score [11],z-score [12],z-score [13],composite z-score [14],z-score [15],z-score [16],z-score [17],z-score [18],z-score [19],composite z-score [20]
CC1CC/C=C\[C@H]2OC34C=CCN(C(C)C)C(=O)[C@H]3N(CCCCCCO)C(=O)[C@@H]4C2C(=O)O1 (stereo not given in full),-0.868,1.53,0.25,1.2,0.626,-0.0558,-0.0814 (inactive),-0.426,-1.04,0.599 (inactive),0.609,-0.815 (inactive),0.794 (inactive),-0.36 (inactive),0.345 (inactive),-0.908 (inactive),1.05 (inactive),0.864 (inactive),2.06,0.0914
COc1cc(CO)cc(I)c1O[C@H]1C=C(C(=O)NCCO)C[C@@H](NCc2ccc(F)cc2)[C@@H]1O,0.56,0.385,2.22,-2.35,-0.456,0.871,-0.389 (inactive),-0.251,-2.07,-0.183 (inactive),-0.205,-3.76 (inactive),-1.29 (inactive),0.969 (inactive),0.507 (inactive),0.0419 (inactive),0.988 (inactive),0.878 (inactive),-0.512,-0.101
COC(=O)c1ccc([C@H](NC(=O)c2ccco2)[C@]2(C)C[C@H]2C2CCCCC2)cc1,-1.13,-1.2,-2.43,-2.65,-3.28,-2.5,-1.02 (inactive),-0.89,-1.12,-2.55 (inactive),-2.18,1.23 (inactive),-0.806 (inactive),-0.751 (inactive),0.619 (inactive),0.158 (inactive),-0.827 (inactive),-0.565 (inactive),-2.26,-0.0668
CN1C(=O)C2C=CC(C(O)c3cccc4ccccc34)N(N3CCCCC3)C2C1=O (stereo not given),-0.866,-0.576,-0.776,-1.21,-0.493,-1.79,-1.53 (inactive),0.776,-0.382,0.294 (inactive),-0.908,1.51 (inactive),-1.41 (inactive),-0.0243 (inactive),-0.0625 (inactive),-0.334 (inactive),-0.619 (inactive),-0.456 (inactive),-1.74,0.0077
COC(=O)[C@@]1(Cc2ccccc2)[C@H]2c3cc(C(=O)N(C)C)n(CCN4CNCC4=O)c3C[C@H]2CN1C(=O)c1ccccc1,0.134,-0.391,0.0701,0.0517,-0.002,0.196,-0.179 (inactive),-0.874,1.46,0.293 (inactive),0.0001,1.13 (inactive),-0.473 (inactive),0.0849 (inactive),-0.0703 (inactive),0.0591 (inactive),-0.459 (inactive),-0.217 (inactive),0.432,0.404
